Test results published in PubChem BioAssay (NCATS).
Results filed as inconclusive are left out. Unmarked numbers belong to inactive results. Activity calls are given as the source filed them. The call rests on the fitted dose curve; in most records, active means well fitted curve in the direction sought with a large enough effect; inconclusive means small, poorly fitted or top-dose-only effect, or another doubt; inactive means no such curve, though single readings can be large; an effect the other way counts as inactive or inconclusive.

tested on: WaGa; assay: qHTS assay to identify novel small-molecules to repurpose for Merkel cell carcinoma treatment (AID 1296009); conditions: MCC and control cell lines, CellTiter-Glo viability, 72 h; series mostly up to 46 µM; activity change, negative = cytotoxicity: at the top concentration; further: nearly all actives have a fitted effect of over 60% in size
In short: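 After compound transfer in DMSO, plates were kept 72 hr at 37 degree celsius. Luminescent ATP signal from CellTiter-Glo served as viability measure, normalized against DMSO and no-cell controls.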
On the % scale 0 is the no-effect control and ±100 the full control effect; potency means the concentration at half of the fitted maximal effect.

Compared with `CCCCCCCc1ccc(CCc2cccc(O)c2C(=O)O)cc1`, `O=S(=O)(N=Cc1c(O)ccc2ccccc12)c1cccs1` is higher in “activity change, negative = cytotoxicity” value: -2.41% for the first, -1.09% for the second.

Going from `COCCNCCCn1c(C(=O)CF)c(-c2ccc(C)cc2)c2c(N)ncnc21` to `Nc1ncnc2nc(-c3ccc(N4CCOCC4)nc3)cc(-c3cccc(Br)c3)c12`, the “activity change, negative = cytotoxicity” value rises from -7.9% to -0.768%.

First: COc1cc(F)c(F)c(Nc2ccc(I)cc2F)c1NS(=O)(=O)C1(C[C@H](O)CO)CC1
Second: Cn1c(=O)c(F)c(Nc2ccc(I)cc2F)c2c(=O)n(C[C@@H](O)CO)cnc21
The “activity change, negative = cytotoxicity” value of the first is higher: 8.53% for the first, -8.83% for the second.

Going from `N#Cc1ccc(C(c2ccc(C#N)cc2)n2cncn2)cc1` to `Cc1c(CCOc2ccc(C(=O)O)cc2)c2cc(Cl)ccc2n1C(c1ccccc1)c1ccccc1`, the “activity change, negative = cytotoxicity” value falls from -9.78% to -13.3%.

First: COc1cc(Oc2ccnc3cc(OC)c(OC)cc23)ccc1NC(=O)NC(C)c1nccs1 (stereo not drawn)
Second: Cc1ccc(NC(=O)c2cccc(C(C)(C)C#N)c2)cc1Nc1ccc2ncn(C)c(=O)c2c1
The “activity change, negative = cytotoxicity” value of the first is higher: -5.08% for the first, -27.6% for the second.

First: CCOC(=O)N[C@@H]1CC[C@@H]2[C@@H](C1)C[C@H]1C(=O)O[C@H](C)[C@H]1[C@@H]2C=Cc1ccc(-c2cccc(F)c2)cn1
Second: O=C(C1CC1)N1CC[C@@H](Cn2c(-c3ccc(-c4ccc5occc5c4)cc3)nc3cnccc32)C1
The “activity change, negative = cytotoxicity” value of the first is lower: -14.6% for the first, -9.82% for the second.

Compared with `O=C(C=Cc1ccc(/C=C/C(=O)Nc2ccc(C3=NCCN3)cc2)cc1)Nc1ccc(C2=NCCN2)cc1`, `NC(=O)c1ccc(-c2nc(-c3ccc4c(c3)OCCO4)c(-c3ccccn3)[nH]2)cc1` is higher in “activity change, negative = cytotoxicity” value: -7.68% for the first, -0.796% for the second.

Going from `COc1ccc2nc(S(=O)Cc3ncc(C)c(OC)c3C)[nH]c2c1` (stereo not drawn) to `Nc1nccc(-c2ccc3noc(-c4ccc(Cl)cc4)c3c2)n1`, the “activity change, negative = cytotoxicity” value falls from -9.87% to -14.4%.

First: CC(C)C[C@H](NC(=O)[C@@H](O)[C@H](N)Cc1ccccc1)C(=O)O
Second: CCOC(=O)C1=C[C@]2(CC)CCCN3CCc4c(n1c1ccccc41)[C@@H]32
The “activity change, negative = cytotoxicity” value of the first is lower: -8.97% for the first, -8.27% for the second.

Going from `CN(C)c1ccc(C2Nc3ccc4ccccc4c3C3=C2C(=O)CC(C)(C)C3)cc1Br` (stereo not drawn) to `CCc1cc(Nc2nccc(-c3c(-c4ccc(OC)c(C(=O)Nc5c(F)cccc5F)c4)nc4ccccn34)n2)c(OC)cc1N1CCC(N2CCN(S(C)(=O)=O)CC2)CC1`, the “activity change, negative = cytotoxicity” value falls from 1.65% to -11.1%.

Going from `CC(C)(C)OC(=O)CN(Cc1ccc(Cl)cc1)Cc1ccc([N+](=O)[O-])s1` to `Nc1cccc(S(=O)(=O)N2CCCN(S(=O)(=O)c3ccc4c(c3)OCCO4)CC2)c1`, the “activity change, negative = cytotoxicity” value rises from -20.8% to -9.32%.

For `c1ccc(-c2nn3c(c2-c2ccnc4cc(OCCN5CCOCC5)ccc24)CCC3)nc1`, the Potency was 14.8 µM (active).
With `COc1cc2nccc(Oc3ccc(NC(=O)NC4CC4)c(Cl)c3)c2cc1C(N)=O` the Potency was 1.48 µM (active).
In the case of `CCn1cc(C(=O)O)c(=O)c2cc(F)c(N3CCNC(C)C3)c(F)c21` (stereo not drawn), the Potency is reported as “inactive”.
With `CCOc1cc(N2CCC(O)CC2)ccc1Nc1ncc2c(n1)N(C)c1ccccc1C(=O)N2C` the Potency was 3.72 µM (active).

tested on: C33A; assay: Primary qHTS to identify gynecologic anti-cancer compounds using libraries of approved drugs and bioactive compounds (AID 1345084); conditions: Gynecologic cancer cell panel viability, ATPlite luminescence, 48 h; series mostly up to 57.5 µM; activity change, negative = cytotoxicity: at the top concentration; further: nearly all actives have a fitted effect of over 55% in size
In short: (§1)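 Five-concentration response, 48 h; readout is ATP-driven luciferase luminescence.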

Compared with `CCC(C)(C)C(=O)O[C@H]1C[C@@H](C)C=C2C=C[C@H](C)[C@H](CC[C@@H]3C[C@@H](O)CC(=O)O3)[C@H]21`, `CCn1cc(C(=O)O)c(=O)c2cc(F)c(N3CCNC(C)C3)c(F)c21` (stereo not drawn) is higher in “activity change, negative = cytotoxicity” value: -4.6% for the first, 2.64% for the second.

First: COc1cc(F)c(F)c(Nc2ccc(I)cc2F)c1NS(=O)(=O)C1(C[C@H](O)CO)CC1
Second: COc1cc2nccc(Oc3ccc(NC(=O)NC4CC4)c(Cl)c3)c2cc1C(N)=O
The “activity change, negative = cytotoxicity” value of the first is lower: -9.6% for the first, -2.64% for the second.

First: Nc1nc2c(ncn2COCCO)c(=O)[nH]1
Second: COc1ccc2nc(S(=O)Cc3ncc(C)c(OC)c3C)[nH]c2c1 (stereo not drawn)
The “activity change, negative = cytotoxicity” value of the first is higher: 19.2% for the first, 1.69% for the second.

Compared with `COc1cc(Oc2ccnc3cc(OC)c(OC)cc23)ccc1NC(=O)NC(C)c1nccs1` (stereo not drawn), `CCc1cc(Nc2nccc(-c3c(-c4ccc(OC)c(C(=O)Nc5c(F)cccc5F)c4)nc4ccccn34)n2)c(OC)cc1N1CCC(N2CCN(S(C)(=O)=O)CC2)CC1` is lower in “activity change, negative = cytotoxicity” value: 7.03% for the first, -1.88% for the second.

Compared with `Oc1ccc(C2CNCCc3c2cc(O)c(O)c3Cl)cc1` (stereo not drawn), `NC[C@H](O)c1ccc(O)c(O)c1` is higher in “activity change, negative = cytotoxicity” value: 0.688% for the first, 1.46% for the second.

Compared with `CN(C)c1ccc(C2Nc3ccc4ccccc4c3C3=C2C(=O)CC(C)(C)C3)cc1Br` (stereo not drawn), `CN(C)c1ccc(Nc2nc(N)n(C(=O)c3c(F)cccc3F)n2)cc1` is higher in “activity change, negative = cytotoxicity” value: 13.7% for the first, 27.2% for the second.

Compared with `N[C@@H]1CONC1=O`, `CCOC(=O)C1=C[C@]2(CC)CCCN3CCc4c(n1c1ccccc41)[C@@H]32` is higher in “activity change, negative = cytotoxicity” value: 0.701% for the first, 30.1% for the second.

tested on: CAOV3; assay: as above; conditions: Gynecologic cancer cell panel viability, ATPlite luminescence, 48 h; series mostly up to 57.5 µM; activity change, negative = cytotoxicity: at the top concentration
In short: as §1

First: CCC(C)(C)C(=O)O[C@H]1C[C@@H](C)C=C2C=C[C@H](C)[C@H](CC[C@@H]3C[C@@H](O)CC(=O)O3)[C@H]21
Second: CCn1cc(C(=O)O)c(=O)c2cc(F)c(N3CCNC(C)C3)c(F)c21 (stereo not drawn)
The “activity change, negative = cytotoxicity” value of the first is lower: -21.7% for the first, 15.7% for the second.

Compared with `Nc1nc2c(ncn2COCCO)c(=O)[nH]1`, `COc1ccc2nc(S(=O)Cc3ncc(C)c(OC)c3C)[nH]c2c1` (stereo not drawn) is lower in “activity change, negative = cytotoxicity” value: 6.12% for the first, -9.51% for the second.

First: COc1cc(Oc2ccnc3cc(OC)c(OC)cc23)ccc1NC(=O)NC(C)c1nccs1 (stereo not drawn)
Second: COc1cc2nccc(Oc3ccc(NC(=O)NC4CC4)c(Cl)c3)c2cc1C(N)=O
The “activity change, negative = cytotoxicity” value of the first is higher: -11.1% for the first, -30.2% for the second.

Compared with `NC[C@H](O)c1ccc(O)c(O)c1`, `CN(C)c1ccc(Nc2nc(N)n(C(=O)c3c(F)cccc3F)n2)cc1` is lower in “activity change, negative = cytotoxicity” value: -0.881% for the first, -1.4% for the second.

Going from `CN(C)c1ccc(C2Nc3ccc4ccccc4c3C3=C2C(=O)CC(C)(C)C3)cc1Br` (stereo not drawn) to `CCOC(=O)C1=C[C@]2(CC)CCCN3CCc4c(n1c1ccccc41)[C@@H]32`, the “activity change, negative = cytotoxicity” value falls from 3.16% to -5.46%.

First: CCc1cc(Nc2nccc(-c3c(-c4ccc(OC)c(C(=O)Nc5c(F)cccc5F)c4)nc4ccccn34)n2)c(OC)cc1N1CCC(N2CCN(S(C)(=O)=O)CC2)CC1
Second: N[C@@H]1CONC1=O
The “activity change, negative = cytotoxicity” value of the first is lower: 1.71% for the first, 9.18% for the second.

For `Cc1oncc1C(=O)Nc1ccc(C(F)(F)F)cc1`, the Potency was 12.6 µM (active).
